The test system of one test is MCC-26. The test can be described thus: qHTS assay to identify novel small-molecules to repurpose for Merkel cell carcinoma treatment (AID 1296009). Further: nearly all actives have a fitted effect of over 60% in size. The conditions noted are these: MCC and control cell lines, CellTiter-Glo viability, 72 h; series mostly up to 46 µM. An outline of the steps:
(§1)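 qHTS format: cells treated with library compounds in DMSO across 8 (NPC) or 11 (MIPE) concentrations. Readout after 72 hr at 37 degree celsius was CellTiter-Glo luminescence.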
On the technique in general: Quantitative high-throughput screening tests each substance at several concentrations.

Another test deals with MKL-1. The test is described as above. The conditions noted are these: MCC and control cell lines, CellTiter-Glo viability, 72 h; series mostly up to 46 µM. In outline:
as §1
Background: In ATP-based viability assays light output follows the ATP content of the culture.

In a further test the test system is NIH3T3. The description is as above. The conditions noted are these: MCC and control cell lines, CellTiter-Glo viability, 72 h; at 44.8 µM (top of the series) unless noted. An outline of the steps:
as §1

A further test concerns UISO. The test is described as above. Particulars: MCC and control cell lines, CellTiter-Glo viability, 72 h; series mostly up to 46 µM. An outline of the steps: as §1
Another test concerns C33A. The test can be described thus: Primary qHTS to identify gynecologic anti-cancer compounds using libraries of approved drugs and bioactive compounds (AID 1345084). Further: nearly all actives have a fitted effect of over 55% in size. Particulars: Gynecologic cancer cell panel viability, ATPlite luminescence, 48 h; series mostly up to 57.5 µM. In outline:
(§2)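 Cells, 1,000 per well, plated 16 h, then exposed 48 h at 37 C to compounds. Viability by ATPlite luminescence after 15 min at room temperature.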

A further test deals with CAOV3. The test is described as above. The conditions noted are these: Gynecologic cancer cell panel viability, ATPlite luminescence, 48 h; series mostly up to 57.5 µM. In outline: as §2
In another test the test system is CASKI. Described as above. Particulars: Gynecologic cancer cell panel viability, ATPlite luminescence, 48 h; series mostly up to 57.5 µM. In outline: as §2
Another test concerns Es-2. The description is as above. The conditions noted are these: Gynecologic cancer cell panel viability, ATPlite luminescence, 48 h; series mostly up to 57.5 µM. An outline of the steps: as §2
In a further test the test system is MKL-2. The test can be described thus: qHTS assay to identify novel small-molecules to repurpose for Merkel cell carcinoma treatment (AID 1296009). Further: nearly all actives have a fitted effect of over 60% in size. The conditions noted are these: MCC and control cell lines, CellTiter-Glo viability, 72 h; series mostly up to 46 µM. In outline: as §1
In the next test the test system is WaGa. The description is as above. The conditions noted are these: MCC and control cell lines, CellTiter-Glo viability, 72 h; series mostly up to 46 µM. An outline of the steps:
as §1

SMILES strings stand for the structures. Records with an inconclusive call do not appear. Active and inactive are the calls of the source. The call rests on the fitted dose curve; in most records, active means well fitted curve in the direction sought with a large enough effect; inconclusive means small, poorly fitted or top-dose-only effect, or another doubt; inactive means no such curve, though single readings can be large; an effect the other way counts as inactive or inconclusive.
Potency means the concentration at half of the fitted maximal effect.

Turning to `NCCc1ccc(O)cc1`, the Potency entry in the test on MCC-26, in the test with MKL-1, in the test on UISO, with C33A and in the test with Es-2 was “inactive” each time. Besides, the outcome with NIH3T3, with CAOV3 and with CASKI was inactive.
For `CN1C(=O)COc2c(C(=O)NC3CN4CCC3CC4)cc(Cl)cc21` (stereo unspecified), the Potency result in the test with MCC-26, with MKL-1, in the test with MKL-2, in the test on UISO, in the test with WaGa and with C33A was “inactive” throughout. The Potency entry with Es-2 is “inactive”. The call with CAOV3 and with CASKI was inactive.
For `O=C(O)CCCc1ccc(N(CCCl)CCCl)cc1`, the Potency entry in the test with MCC-26, with MKL-1, in the test with MKL-2, in the test with UISO, in the test on WaGa and in the test on C33A was “inactive” in each case. For the same compound, the Potency result with Es-2 was “inactive”. In addition, the outcome in the test on CAOV3 and in the test on CASKI was inactive.
For the compound `C[C@]12CCC(=O)C=C1CC[C@@H]1[C@@H]2CC[C@]2(C)C(=O)CC[C@@H]12`, the Potency entry in the test on MCC-26, in the test with MKL-1, in the test on MKL-2, in the test on C33A and in the test with Es-2 was “inactive” in each case. In addition, the compound was classed as inactive in the test with CAOV3 and with CASKI.
On to `Clc1ccc(C(c2ccc(Cl)cc2)C(Cl)(Cl)Cl)cc1`, for which the Potency result in the test on MKL-1, with MKL-2, with UISO, in the test on WaGa, in the test with C33A and in the test on Es-2 was “inactive” throughout. The compound was classed as inactive in the test on CAOV3 and with CASKI.
Turning to `C[C@]12CCC(=O)C=C1CC[C@@H]1[C@H]3CC[C@](C)(O)[C@@]3(C)CC[C@@H]12`, the Potency entry in the test with C33A and with Es-2 was “inactive” in each case. The call with CAOV3 was inactive.
Consider `CC(NC(C)(C)C)C(=O)c1cccc(Cl)c1` (stereo unspecified), for which the Potency result in the test on MKL-1, in the test with MKL-2, in the test on UISO, in the test on WaGa, in the test with C33A and in the test with Es-2 was “inactive” throughout. For the same compound, the compound was called inactive with NIH3T3, in the test with CAOV3 and in the test on CASKI.
For the compound `C[C@]12CC[C@H]3[C@@H](CCC4=CC(=O)CC[C@@H]43)[C@@H]1CC[C@@H]2OC(=O)CCC1CCCCC1`, the Potency result in the test with MKL-1, in the test with C33A and with Es-2 was “inactive” throughout. Further, the compound was classed as inactive with NIH3T3, with CAOV3 and in the test with CASKI. Moreover, in the test on WaGa, the Potency was 18.8 µM (active).
Consider `Cc1ncsc1CCCl`, for which the Potency result in the test with MKL-1, in the test on MKL-2, in the test on UISO, in the test with WaGa, in the test on C33A and in the test on Es-2 was “inactive” in each case. Further, the result with CAOV3 and with CASKI was inactive.
Take `CCCN(CCC)C(=O)Cc1c(-c2ccc(Cl)cc2)nc2ccc(Cl)cn12`: the Potency entry in the test with MKL-1, in the test on MKL-2, in the test with UISO, in the test with WaGa, with C33A and with Es-2 was “inactive” throughout. Moreover, the compound was called inactive in the test on CAOV3 and in the test on CASKI.
For the compound `COc1cccc2c1C(=O)c1c(O)c3c(c(O)c1C2=O)C[C@@](O)(C(=O)CO)CC3OC1CC(N2CCOC(OC)C2)C(O)C(C)O1` (stereo partly specified), the Potency with UISO was 0.0188 µM (active); with WaGa it was 0.0237 µM (active); in the test with C33A it was 0.282 µM (active).
As for `C[C@]12CCC(=O)C=C1CC[C@@H]1[C@@H]2CC[C@@]2(C)[C@H]1CC[C@]2(C)O`, the Potency entry in the test with MKL-1, in the test with C33A and in the test on Es-2 was “inactive” in each case. The call in the test on CAOV3 and in the test with CASKI was inactive.
Regarding `NC1=NC(=O)C(c2ccccc2)O1` (stereo unspecified), the Potency result with MKL-1, with MKL-2, in the test with UISO, with WaGa, in the test on C33A and with Es-2 was “inactive” throughout. The compound was called inactive in the test on CAOV3 and with CASKI.
`C#C[C@]1(O)CC[C@H]2[C@@H]3CCC4=CC(=O)CC[C@]4(C)[C@H]3CC[C@@]21C`: the Potency entry in the test with MKL-1, in the test with MKL-2, with UISO, in the test with WaGa, with C33A and in the test with Es-2 was “inactive” throughout. The result in the test with CAOV3 and in the test on CASKI was inactive.
On to `Oc1ccc(Cl)cc1`, for which the Potency result with MKL-1, with MKL-2, in the test with UISO, in the test with WaGa, with C33A and in the test on Es-2 was “inactive” each time. For the same compound, the compound was classed as inactive in the test on CAOV3 and in the test on CASKI.
In the case of `NC(=O)c1cc([N+](=O)[O-])cc([N+](=O)[O-])c1`, the Potency result in the test on MKL-1, with MKL-2, with UISO, in the test with WaGa, with C33A and with Es-2 was “inactive” throughout. Also, the call in the test on CAOV3 and with CASKI was inactive.
Take `CCN[C@@H](C)Cc1ccccc1`: the Potency entry with MKL-1, in the test with MKL-2, in the test with UISO, with WaGa, in the test with C33A and with Es-2 was “inactive” each time. For the same compound, the result with CASKI was inactive.
With `C[C@@H](N)[C@@H](O)c1ccccc1`, the Potency result with C33A and in the test with Es-2 was “inactive” in each case. Further, the compound was called inactive in the test with CAOV3 and with CASKI.
`CCOC(=O)CC(SP(=S)(OC)OC)C(=O)OCC` (stereo unspecified): the Potency entry in the test with MKL-1, in the test on MKL-2, with UISO, in the test on WaGa, with C33A and with Es-2 was “inactive” in each case. Besides, the compound was classed as inactive in the test on CAOV3 and with CASKI.
Consider `CC(C)N(CCC(C(N)=O)(c1ccccc1)c1ccccn1)C(C)C` (stereo unspecified), for which the Potency result with MKL-1, in the test on MKL-2, with UISO, in the test with WaGa, with C33A and in the test with Es-2 was “inactive” each time. Besides, the compound was classed as inactive in the test on CAOV3 and with CASKI.
For `Nc1nc(N)nc(NC2CC2)n1`, the Potency entry with MKL-1, with MKL-2, with UISO, in the test on WaGa, with C33A and in the test with Es-2 was “inactive” throughout. Further, the compound was called inactive in the test on CAOV3 and in the test on CASKI.
For `CC(=O)NC1CCSC1=O` (stereo unspecified), the Potency result in the test with MKL-1, with UISO, with WaGa, in the test on C33A and in the test with Es-2 was “inactive” in each case. For the same compound, in the test with CASKI, the outcome was inactive.
As for `O=C(O)c1ccc(=O)[nH]c1`, the Potency entry in the test with MKL-1, with MKL-2, in the test on UISO, with WaGa, in the test with C33A and in the test with Es-2 was “inactive” in each case. The outcome with NIH3T3, in the test with CAOV3 and with CASKI was inactive.
As to `C=CCN1C[C@H](C)N([C@H](c2ccc(C(=O)N(CC)CC)cc2)c2cccc(OC)c2)C[C@H]1C`, the Potency result with MKL-1, in the test on MKL-2, with UISO, in the test on WaGa, in the test with C33A and in the test with Es-2 was “inactive” throughout. For the same compound, the call with CAOV3 and with CASKI was inactive.
Take `C[C@](O)(CS(=O)(=O)c1ccc(F)cc1)C(=O)Nc1ccc(C#N)c(C(F)(F)F)c1`: in the test on MKL-1, the Potency entry is “inactive”. The Potency is 23.5 µM (active) in the test with MKL-2 and 13.2 µM (active) in the test on WaGa.
With `CC(C)(C)c1ccc(O)cc1`, the Potency entry in the test on C33A and in the test with Es-2 was “inactive” each time. The call in the test on CAOV3 and in the test on CASKI was inactive.
On to `CN1C(=O)CCS(=O)(=O)C1c1ccc(Cl)cc1` (stereo unspecified), for which the Potency result in the test with MKL-1, in the test with MKL-2, in the test on UISO, in the test with WaGa, with C33A and in the test on Es-2 was “inactive” throughout. In addition, the result in the test with CAOV3 and in the test on CASKI was inactive.
As to `CCCOC(=O)c1cncn1C(C)c1ccccc1` (stereo unspecified), the Potency result in the test with MKL-1, with MKL-2, in the test on UISO, in the test on WaGa, in the test on C33A and in the test on Es-2 was “inactive” in each case. Further, the call in the test on CAOV3 and with CASKI was inactive.
For the compound `COc1ccc2c3c1O[C@H]1[C@H](O)CC[C@H]4[C@@H](C2)N(C)CC[C@@]341`, the Potency entry in the test with MKL-2, with UISO, with WaGa, with C33A and with Es-2 was “inactive” each time. In the test on NIH3T3, the outcome is “inactive [at 92 µM]”. Further, the compound was called inactive with CAOV3 and in the test on CASKI.
For `COP(=S)(OC)Oc1ccc(SC)c(C)c1`, the Potency result in the test on MKL-1, in the test on MKL-2, in the test with UISO, with WaGa, in the test with C33A and in the test on Es-2 was “inactive” throughout. The outcome with CAOV3 and in the test with CASKI was inactive.
For the compound `C=CCC1([C@H](C)CCC)C(=O)NC(=O)NC1=O`, the Potency result in the test on MKL-1, in the test on MKL-2, with UISO, in the test with WaGa, in the test on C33A and in the test with Es-2 was “inactive” throughout. Also, the outcome in the test with CAOV3 and with CASKI was inactive.
